Reference: the supplement of paper PMC7411054
Structures can show the parent of a compound that is named as a salt.

Tests used:
Settings in all cases: treatment time: 24 h
A549-ACTB-RAB5A [1] = assay: lowest phenotypically active concentration; higher = less potent
Outline: (§1)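 Cells from fifteen gene-edited reporter lines (A549, HepG2 and WPMY1) were treated for 24 h at 0.3, 1, 3 or 9 µM and imaged live, four wells per condition. Features were normalised per well to solvent control wells. A condition deviated if ≥3 of 4 wells passed the 95th percentile of control Euclidean distances and was reproducible if its median replicate Pearson correlation beat the 95th percentile of non-replicates; phenotypic activity needed both.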

A549-CANX-COX4 [2] = assay: as above
Outline: as §1

A549-GM130-SQSTM1 [3] = assay: as above
Outline: as §1

A549-TP53BP1-CLTA [4] = assay: as above
Outline: as §1

A549-TUBA1B-RELA [5] = assay: as above
Outline: as §1

A549-ACTB-RAB5A [6] = assay: phenotypically active (imaging signature differs from DMSO and reproducible) at any of 0.3-9 uM (binary (1 = active, 0 = inactive)); higher = active
Outline: as §1

A549-CANX-COX4 [7] = assay: as above
Outline: as §1

A549-GM130-SQSTM1 [8] = assay: as above
Outline: as §1

A549-TP53BP1-CLTA [9] = assay: as above
Outline: as §1

A549-TUBA1B-RELA [10] = assay: as above
Outline: as §1

HepG2-ACTB-RAB5A = assay: as above
Outline: as §1

HepG2-CANX-COX4 = assay: as above
Outline: as §1

HepG2-GM130-SQSTM1 = assay: as above
Outline: as §1

HepG2-TP53BP1-CLTA = assay: as above
Outline: as §1

HepG2-TUBA1B-RELA = assay: as above
Outline: as §1

WPMY1-ACTB-RAB5A = assay: as above
Outline: as §1

WPMY1-CANX-COX4 = assay: as above
Outline: as §1

WPMY1-GM130-SQSTM1 = assay: as above
Outline: as §1

WPMY1-TP53BP1-CLTA = assay: as above
Outline: as §1

WPMY1-TUBA1B-RELA = assay: as above
Outline: as §1

| Compound | lowest phenotypically active concentration (A549-ACTB-RAB5A [1]) [µM] | lowest phenotypically active concentration (A549-CANX-COX4 [2]) [µM] | lowest phenotypically active concentration (A549-GM130-SQSTM1 [3]) [µM] | lowest phenotypically active concentration (A549-TP53BP1-CLTA [4]) [µM] | lowest phenotypically active concentration (A549-TUBA1B-RELA [5]) [µM] | phenotypically active (A549-ACTB-RAB5A [6]) | phenotypically active (A549-CANX-COX4 [7]) | phenotypically active (A549-GM130-SQSTM1 [8]) | phenotypically active (A549-TP53BP1-CLTA [9]) | phenotypically active (A549-TUBA1B-RELA [10]) | phenotypically active (HepG2-ACTB-RAB5A) | phenotypically active (HepG2-CANX-COX4) | phenotypically active (HepG2-GM130-SQSTM1) | phenotypically active (HepG2-TP53BP1-CLTA) | phenotypically active (HepG2-TUBA1B-RELA) | phenotypically active (WPMY1-ACTB-RAB5A) | phenotypically active (WPMY1-CANX-COX4) | phenotypically active (WPMY1-GM130-SQSTM1) | phenotypically active (WPMY1-TP53BP1-CLTA) | phenotypically active (WPMY1-TUBA1B-RELA) |
| --- | --- | --- | --- | --- | --- | --- | --- | --- | --- | --- | --- | --- | --- | --- | --- | --- | --- | --- | --- | --- |
| COc1cc(C[C@H]2C(=O)OC[C@@H]2Cc2ccc(OC)c(OC)c2)ccc1O [Arctigenin] | 3 | 3 | 3 | 3 | 9 | 1 (active) | 1 (active) | 1 (active) | 1 (active) | 1 (active) | 1 (active) | 1 (active) | 1 (active) | 1 (active) | 1 (active) | 0 (inactive) | 0 (inactive) | 0 (inactive) | 0 (inactive) | 0 (inactive) |
| O=c1ncn2nc(Sc3ccc(F)cc3F)ccc2c1-c1c(Cl)cccc1Cl | 9 |  |  |  |  | 1 (active) | 0 (inactive) | 0 (inactive) | 0 (inactive) | 0 (inactive) | 0 (inactive) | 0 (inactive) | 0 (inactive) | 0 (inactive) | 0 (inactive) | 0 (inactive) | 0 (inactive) | 0 (inactive) | 0 (inactive) | 0 (inactive) |
| NC(=O)c1ccc(N(C(N)=O)c2c(F)cccc2F)nc1-c1ccc(F)cc1F | 9 |  |  |  |  | 1 (active) | 0 (inactive) | 0 (inactive) | 0 (inactive) | 0 (inactive) | 0 (inactive) | 0 (inactive) | 0 (inactive) | 0 (inactive) | 0 (inactive) | 0 (inactive) | 0 (inactive) | 0 (inactive) | 0 (inactive) | 0 (inactive) |
| COc1cc2c3cc1Oc1cc(ccc1O)C[C@@H]1c4c(cc(OC)c(O)c4Oc4ccc(cc4)C[C@@H]3N(C)CC2)CC[N+]1(C)C [(+)-Tubocurarine chloride] |  |  |  |  |  | 0 (inactive) | 0 (inactive) | 0 (inactive) | 0 (inactive) | 0 (inactive) | 0 (inactive) | 0 (inactive) | 0 (inactive) | 0 (inactive) | 0 (inactive) | 0 (inactive) | 0 (inactive) | 0 (inactive) | 0 (inactive) | 0 (inactive) |
| COc1c(C)cnc(Cn2cc(C#CCC(C)(C)O)c3c(Cl)nc(N)nc32)c1C | ≤ 0.3 | ≤ 0.3 | ≤ 0.3 | ≤ 0.3 | ≤ 0.3 | 1 (active) | 1 (active) | 1 (active) | 1 (active) | 1 (active) | 1 (active) | 1 (active) | 1 (active) | 1 (active) | 1 (active) | 1 (active) | 1 (active) | 1 (active) | 1 (active) | 1 (active) |
| CN1c2ccccc2C(=O)N2CCc3c([nH]c4ccccc34)[C@H]21 [Evodiamine] | 1 | 1 | 1 | 3 | 1 | 1 (active) | 1 (active) | 1 (active) | 1 (active) | 1 (active) | 1 (active) | 1 (active) | 1 (active) | 1 (active) | 1 (active) | 1 (active) | 1 (active) | 1 (active) | 1 (active) | 1 (active) |
| CC[C@@H]1C(=O)N(C)c2cnc(Nc3ccc(C(=O)NC4CCN(C)CC4)cc3OC)nc2N1C1CCCC1 | ≤ 0.3 | ≤ 0.3 | 1 | ≤ 0.3 | ≤ 0.3 | 1 (active) | 1 (active) | 1 (active) | 1 (active) | 1 (active) | 1 (active) | 1 (active) | 1 (active) | 1 (active) | 1 (active) | 1 (active) | 1 (active) | 1 (active) | 1 (active) | 1 (active) |
| Nc1ccn([C@@H]2O[C@H](CO)[C@@H](O)[C@@H]2O)c(=O)n1 [cytarabine] | ≤ 0.3 | ≤ 0.3 | ≤ 0.3 | ≤ 0.3 | ≤ 0.3 | 1 (active) | 1 (active) | 1 (active) | 1 (active) | 1 (active) | 1 (active) | 1 (active) | 1 (active) | 1 (active) | 1 (active) | 1 (active) | 1 (active) | 1 (active) | 1 (active) | 1 (active) |
| CC(=O)NCC(=O)N1[C@@H]2CC[C@H]1c1ccc(Nc3ncc(C(F)(F)F)c(NC4CCC4)n3)cc12 | ≤ 0.3 | ≤ 0.3 | ≤ 0.3 | ≤ 0.3 | ≤ 0.3 | 1 (active) | 1 (active) | 1 (active) | 1 (active) | 1 (active) | 1 (active) | 1 (active) | 1 (active) | 1 (active) | 1 (active) | 1 (active) | 1 (active) | 1 (active) | 1 (active) | 1 (active) |
| Cc1ncc(-c2ccnc(Nc3ccc(S(C)(=O)=O)cc3)n2)n1C(C)C | ≤ 0.3 | ≤ 0.3 | ≤ 0.3 | ≤ 0.3 | ≤ 0.3 | 1 (active) | 1 (active) | 1 (active) | 1 (active) | 1 (active) | 1 (active) | 1 (active) | 1 (active) | 1 (active) | 1 (active) | 1 (active) | 1 (active) | 1 (active) | 1 (active) | 1 (active) |
| Cc1c(NC(=O)OC[C@@H]2COCCN2)cn2ncnc(Nc3ccc4c(cnn4Cc4cccc(F)c4)c3)c12 | 1 | 1 | 1 | ≤ 0.3 | 1 | 1 (active) | 1 (active) | 1 (active) | 1 (active) | 1 (active) | 1 (active) | 1 (active) | 1 (active) | 1 (active) | 1 (active) | 1 (active) | 1 (active) | 1 (active) | 1 (active) | 1 (active) |
| COc1c(C)cnc(Cn2cnc3c(Cl)nc(N)nc32)c1C | ≤ 0.3 | ≤ 0.3 | ≤ 0.3 | ≤ 0.3 | ≤ 0.3 | 1 (active) | 1 (active) | 1 (active) | 1 (active) | 1 (active) | 1 (active) | 1 (active) | 1 (active) | 1 (active) | 1 (active) | 1 (active) | 1 (active) | 1 (active) | 1 (active) | 1 (active) |
| O=C(CCCCCCC(=O)Nc1ccccc1)NO | ≤ 0.3 | 1 | 1 | 1 | 1 | 1 (active) | 1 (active) | 1 (active) | 1 (active) | 1 (active) | 1 (active) | 1 (active) | 1 (active) | 1 (active) | 1 (active) | 1 (active) | 1 (active) | 1 (active) | 1 (active) | 1 (active) |
| COc1ccc(N2C(=O)CSC2c2cccc(Br)c2)c(OC)c1 (configuration not stated) | 3 | 9 | 9 | 3 | 9 | 1 (active) | 1 (active) | 1 (active) | 1 (active) | 1 (active) | 1 (active) | 1 (active) | 1 (active) | 1 (active) | 1 (active) | 1 (active) | 1 (active) | 1 (active) | 1 (active) | 1 (active) |
| CCNC(=O)c1noc(-c2cc(C(C)C)c(O)cc2O)c1-c1ccc(CN2CCOCC2)cc1 | ≤ 0.3 | ≤ 0.3 | ≤ 0.3 | ≤ 0.3 | ≤ 0.3 | 1 (active) | 1 (active) | 1 (active) | 1 (active) | 1 (active) | 1 (active) | 1 (active) | 1 (active) | 1 (active) | 1 (active) | 1 (active) | 1 (active) | 1 (active) | 1 (active) | 1 (active) |
| Cc1cn(CCN2CCN(c3ccccc3-c3cc(C#N)cc(C(=O)NCCCN4CCCC4)c3)CC2)c2ccccc12 | 1 | 3 | 1 | 3 | 1 | 1 (active) | 1 (active) | 1 (active) | 1 (active) | 1 (active) | 1 (active) | 1 (active) | 1 (active) | 1 (active) | 1 (active) | 1 (active) | 1 (active) | 1 (active) | 1 (active) | 1 (active) |
| Oc1cccc(-c2nc(N3CCOCC3)c3oc4ncccc4c3n2)c1 [PI 103 hydrochloride] | ≤ 0.3 | ≤ 0.3 | ≤ 0.3 | ≤ 0.3 | ≤ 0.3 | 1 (active) | 1 (active) | 1 (active) | 1 (active) | 1 (active) | 1 (active) | 1 (active) | 1 (active) | 1 (active) | 1 (active) | 1 (active) | 1 (active) | 1 (active) | 1 (active) | 1 (active) |
| Nc1ncnc2c1nc(Cl)n2C1O[C@H](CO)[C@@H](O)[C@H]1O (some centres not stated) [8-Chloroadenosine] | 1 | 1 | 1 | 1 | 1 | 1 (active) | 1 (active) | 1 (active) | 1 (active) | 1 (active) | 1 (active) | 1 (active) | 1 (active) | 1 (active) | 1 (active) | 1 (active) | 1 (active) | 1 (active) | 1 (active) | 1 (active) |
| CC(C)n1c(/C=C/[C@@H](O)C[C@@H](O)CC(=O)O)c(-c2ccc(F)cc2)c2ccccc21.CC(C)n1c(/C=C/[C@H](O)C[C@H](O)CC(=O)O)c(-c2ccc(F)cc2)c2ccccc21 [Fluvastatin sodium] | ≤ 0.3 | 9 | 3 | 9 | 9 | 1 (active) | 1 (active) | 1 (active) | 1 (active) | 1 (active) | 1 (active) | 1 (active) | 1 (active) | 1 (active) | 1 (active) | 1 (active) | 1 (active) | 1 (active) | 1 (active) | 1 (active) |
| COc1ccc2cc1Oc1ccc(cc1)C[C@H]1c3cc(c(OC)cc3CCN1C)Oc1c(OC)c(OC)cc3c1[C@H](C2)N(C)CC3 [Tetrandrine] | ≤ 0.3 | 1 | ≤ 0.3 | 1 | ≤ 0.3 | 1 (active) | 1 (active) | 1 (active) | 1 (active) | 1 (active) | 1 (active) | 1 (active) | 1 (active) | 1 (active) | 1 (active) | 1 (active) | 1 (active) | 1 (active) | 1 (active) | 1 (active) |
| COCC(=O)O[C@]1(CCN(C)CCCc2nc3ccccc3[nH]2)CCc2cc(F)ccc2[C@@H]1C(C)C [mibefradil] | 3 | 9 | 3 | 9 | 3 | 1 (active) | 1 (active) | 1 (active) | 1 (active) | 1 (active) | 1 (active) | 1 (active) | 1 (active) | 1 (active) | 1 (active) | 1 (active) | 1 (active) | 1 (active) | 1 (active) | 1 (active) |
| CON(C)C(=O)N1N=C(c2cc(F)ccc2F)S[C@@]1(CCCN)c1ccccc1 [ARRY 520 trifluoroacetate] | ≤ 0.3 | ≤ 0.3 | ≤ 0.3 | ≤ 0.3 | ≤ 0.3 | 1 (active) | 1 (active) | 1 (active) | 1 (active) | 1 (active) | 1 (active) | 1 (active) | 1 (active) | 1 (active) | 1 (active) | 1 (active) | 1 (active) | 1 (active) | 1 (active) | 1 (active) |
